# Results published in PubChem BioAssay AID504895 (National Center for Advancing Translational Sciences (NCATS), 2011).
# Results filed as inconclusive are left out. A number with no mark means an inactive call. Calls follow the shape of the dose curve; as a rule, active = well fitted curve in the direction sought with a large enough effect; inconclusive = small, poorly fitted or top-dose-only effect, or another doubt; inactive = no such curve, though single readings can be large or run the other way.
# Molecular target: Protein phosphatase EYA2 (Homo sapiens) (UniProt O00167)
# Assay: Inhibitors of Eya2ED: Hit Confirmation in Primary Screen
# Conditions: Recombinant Eya2ED, OMFP fluorescence phosphatase assay; series mostly up to 76.9 µM; activity change, negative = inhibition: at the top concentration
# Excerpt: The Eya proteins (Eya1-4) were originally identified as essential co-activators of the Six1 transcription factor. […] Knockdown of Six1 decreases cancer cell proliferation and metastases in several different cancer models. […] A fluorescence-based HTS assay has been perfomed against the Molecular Libraries Small Molecule Repository (MLSMR) and has the AID 488837 in this database. After completion of the primary screen, hits were re-ordered and tested again in the primary screen in a 12 point titration. NIH Chemical Genomics Center [NCGC] NIH Molecular Libraries Probe Centers Network [MLPCN] MLPCN Grant: DA030559-01 Assay Submitter (PI): Rui Zhao, University of Colorado, Denver
# The Eya2 enzyme was kindly provided by the laboratory of Dr. Rui Zhao. The 3-O-methyl-fluorescein phosphate (OMFP) substrate and all buffer reagents were purchased from Sigma Aldrich. qHTS Assay Setup: 1. Buffer- 50 mM HEPES pH 7.5, 50 mM NaCl, 5 uM MgCl2, 0.05% BSA, 1 mM DTT. 2. OMFP Stock- 10 mM solution prepared in 100% DMSO and stored in single use aliquots at -20C. Assay Procedure- 1. Dispense 1.5 ul per well of Eya2 at 0.2 uM in black medium binding 1536 well Greiner plate 2. Transfer 23 nl of compound and control compound (EGTA) to plate 3. Incubate at ambient for 10 minutes 4. Dispense 1.5 ul per well of OMFP at 50 uM 5. Incubate at ambient for 10 minutes 6. Read on ViewLux using Excitation = 485 nm, Emission = 525 nm
# Sequence of Protein phosphatase EYA2 (Homo sapiens) (O00167 whole entry, looked up): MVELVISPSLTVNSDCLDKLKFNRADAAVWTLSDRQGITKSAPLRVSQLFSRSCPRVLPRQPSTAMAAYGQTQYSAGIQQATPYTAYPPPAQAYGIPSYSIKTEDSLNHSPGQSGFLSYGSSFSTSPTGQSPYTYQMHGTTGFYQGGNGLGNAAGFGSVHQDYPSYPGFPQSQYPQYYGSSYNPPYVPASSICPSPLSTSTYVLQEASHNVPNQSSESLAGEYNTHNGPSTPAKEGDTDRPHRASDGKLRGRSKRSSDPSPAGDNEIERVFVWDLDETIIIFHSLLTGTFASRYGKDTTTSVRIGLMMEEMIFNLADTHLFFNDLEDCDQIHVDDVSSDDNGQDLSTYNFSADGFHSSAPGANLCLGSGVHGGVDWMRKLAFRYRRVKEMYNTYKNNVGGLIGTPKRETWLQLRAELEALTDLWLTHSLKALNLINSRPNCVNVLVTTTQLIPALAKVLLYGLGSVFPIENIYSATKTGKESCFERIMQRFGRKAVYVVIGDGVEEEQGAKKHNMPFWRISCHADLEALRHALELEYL
row,Structure (SMILES),"activity change, negative = inhibition"
1,Cn1c(O)c(/C=N/NC(=O)c2ccncc2)c(=O)n(C)c1=S,-13.9%
2,O=[N+]([O-])c1ccc(N2CCCC2)c2ccncc12,-9.57%
3,O=C(O)C1C2CCC(O2)C1C(=O)Nc1cccc(Br)c1 (stereo not given),8.6%
4,CCOC(=O)c1ccc(N=C(CC)c2c(O)n(C)c(=O)n(C)c2=O)cc1,-16%
5,O=c1[nH]c(=O)n(C2CCCCC2)c(O)c1C1NCCc2ccccc21 (stereo not given),-5.77%
